DT40 TDP1 CPT = qHTS for Inhibitors of human tyrosyl-DNA phosphodiesterase 1 (TDP1): qHTS in cells in presence of CPT | chicken DT40 Tdp1-/-;hTDP1 cells + 20 nM CPT, ATP luminescence, 48 h | Potency, µM (doses to about 46.2 µM), inactives show top-dose activity change, negative = growth inhibition, usual class: inhibitors | hit rate 12% among 420,000; also: potency is read from the fitted curve at half-maximal effect; nearly all actives have a fitted effect of over 55% in size
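Chicken DT40 Tdp1-/- cells stably complemented with human TDP1 were seeded at 400 cells/well in medium containing 20 nM camptothecin, exposed to pin-transferred compounds, and grown at 37 °C for at least 48 hr. Viability was read as ATP luminescence.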
TDP1 cell noCPT = qHTS for Inhibitors of human tyrosyl-DNA phosphodiesterase 1 (TDP1): qHTS in cells in absence of CPT; DT40 Tdp1-/- hTDP1 cells, no CPT, ATP luminescence, 48 h; hit rate 15% among 420,000; Potency, µM (titrated, usually from 46.2 µM), for the others: at the highest dose activity change, negative = growth inhibition, actives largely listed as inhibitors; also: potency is read from the fitted curve at half-maximal effect; nearly all actives have a fitted effect of over 55% in size
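No-CPT arm: Tdp1-/-;hTDP1 DT40 cells (400/well) plus compounds, incubated ≥48 hr at 37 °C. Readout CellTiter-Glo luminescence.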
HT1080 IDH1KD tx = qHTS for induction of synthetic lethality in tumor cells producing 2HG: qHTS for the HT-1080-IDH1KD cell line. HT-1080 IDH1 knockdown viability, ATP luminescence, 48 h. Potency, µM (highest dose often 46.1 µM), without a hit: at the highest dose activity, negative = toxicity, actives largely listed as cytotoxic. hit rate 2% among 360,000. AID 686971, 2013;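 also: potency is read from the fitted curve at half-maximal effect; 0% = DMSO wells and -100% = cell-free medium wells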
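Luminescent ATP read-out (CellTiter-Glo, 10 min at room temperature) after 48 h compound exposure at 37 °C gave viability of IDH1-knockdown HT-1080 cells. Activity was normalised to DMSO and cell-free wells, then fitted as concentration-response curves.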
HT1080NT lethal = qHTS for induction of synthetic lethality in tumor cells producing 2HG: qHTS for the HT-1080-NT fibrosarcoma cell line; HT-1080-NT fibrosarcoma viability, CellTiter-Glo ATP luminescence, 48 h; Potency, µM (highest dose often 46.1 µM), for inactives: at the top dose activity, negative = less viability, most hits filed as cytotoxic; hit rate 1.6% among 360,000; AID 686970, 2013;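 also: NT is the 2HG producing partner of a matched IDH1 knockdown line; potency is read from the fitted curve at half-maximal effect; 0% = DMSO-treated cells and -100% = media-only wells without cells; nearly all actives have a fitted effect of over 55% in size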
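Fibrosarcoma NT cells, 750 per well in 5% FBS RPMI, were exposed to compound for 48 hours. Viability: CellTiter-Glo luminescence.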
IL-1B inflam inh = qHTS for Inhibitors of Inflammasome Signaling: IL-1-beta AlphaLISA Primary Screen. THP-1 LPS/ATP IL-1B secretion, AlphaLISA, 16 h; active compounds read low. activity change, % at 57.5 µM. hit rate 4.7% among 360,000. AID 743279, 2014; in the data active = activity change below about -50%; inconclusive = mostly about -30% to -49%
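THP-1 cells pretreated 1 hr with compounds (up to 57.5 uM final), then stimulated with LPS (250 ng/mL final) plus ATP (1.25 mM final); secreted IL-1B measured by AlphaLISA after 16 hr, decreased signal indicating inhibition.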
* hit, by the source's call; ? = inconclusive; / = no result shown; ! = not active in a repeat; [ ] = another dose, or the depositor's remark. Most compounds without a hit are left out; they make up all but 19% or so of the library. Unless noted, calls follow the shape of the dose curve; as a rule, active = well fitted curve in the direction sought with a large enough effect; inconclusive = small, poorly fitted or top-dose-only effect, or another doubt; inactive = no such curve, though single readings can be large; an effect the other way counts as inactive or inconclusive. Unless noted, % is scaled to controls: 0 for no effect and ±100 for the full control effect.

SMILES | DT40 TDP1 CPT | TDP1 cell noCPT | HT1080 IDH1KD tx | HT1080NT lethal | IL-1B inflam inh
COC(=O)C1=C(c2cccc(OC)c2OC)C[C@@H]2CC[C@H]1N2C(=O)N1CCCC1 | 21µM* | / | 7% | 24% | 5
Cc1c(C(c2ccc(O)cc2)c2c(O)c3ccccc3oc2=O)c(=O)n(-c2ccccc2)n1C (configuration not stated) | ? | 9% | -4% | 0% | 19
CCC(C)n1c(O)c(/C=N/N2CCOCC2)c(=O)[nH]c1=S (configuration not stated) | 23µM* | -91% | -1% | -21% | 3
CC12CCC3C(CC=C4CC(O)CCC43C)C1C/C(=C\c1cccc(F)c1)C2=O (configuration not stated) | ? | 15µM* | ? | ? | 4
Cc1cccc(C)c1-n1nnnc1C(c1ccccc1)N1CCC2(CC1)C(=O)NCN2c1ccccc1 (configuration not stated) | 23µM* | 21µM* | ? | ? | ?
CSc1nn(-c2ccc(C(=O)OCC(=O)NC(=O)NC(C)C)cc2)c(=S)s1 | -21% | ? | 4% | 2% | -13
O=P(O)(O)C(Cl)(Cl)P(=O)(O)O | 13% | 0% | / | / | /
Cc1ccccc1N1CCN(Cc2ccc3c(c2)OCO3)CC1 | ? | ? | -12% | -12% | -23
CCOC(=O)c1ccc(-[n+]2c(-c3ccccc3)cc(-c3ccccc3)cc2-c2ccccc2)cc1 | 1µM* | 0.73µM* | 23µM* | 18µM* | -99*
CCOC1=C2[C@@H](CN(S(=O)(=O)c3ccccc3C)[C@H]2c2ccc(Cl)cc2)[C@H]2C(=O)NC(=O)[C@H]2C1 | ? | ? | 1% | 0% | 9
COC(=O)C1=C(c2ccc(-c3ccccc3)c(F)c2)C[C@@H]2CC[C@H]1N2C(=O)NC1CC1 | 4.1µM* | 9.2µM* | -6% | -25% | ?
CC(C)NCC(O)c1ccc([N+](=O)[O-])cc1 (configuration not stated) | 1% | -11% | / | / | /
CN(C(=O)Oc1ccc([N+](=O)[O-])cc1)c1ccccc1 | 4% | -6% | 3% | 0% | -56*
Cc1cccc(Cn2cccc(C(=O)Nc3cc(C)on3)c2=O)c1 | -23% | -23% | / | / | /
COc1ccc(Cl)cc1NC(=O)c1sc2nc3c(cc2c1N)N1CCC3CC1 | 1% | -24% | / | / | /
CC1(C)C2([N+](=O)[O-])CN3CC1([N+](=O)[O-])CN(C2)C3c1ccccn1 (configuration not stated) | 6% | 0% | 4% | 10% | 20
COc1ccc(CN2CCN(C(=O)COc3cccc(C)c3)CC2)c(OC)c1 | ? | ? | -18% | 4% | -11
CC(C1=C(CCN(C)C)Cc2ccccc21)c1ccccn1 (configuration not stated) | -26% | -6% | -2% | -1% | ?
CC(C)(C)n1nnnc1C(C1CC1)N1CCC2(CC1)C(=O)NCN2c1ccccc1 (configuration not stated) | ? | 16µM* | 1% | 17% | -21
COC(=O)C1=C(c2ccc(F)cc2F)C[C@@H]2CC[C@H]1N2C(=O)N1CCCC1 | ? | 8.2µM* | 2% | 13% | 21
Cc1ccccc1C(=O)Nc1ccc2nc(SCC(=O)N(C)c3ccccc3)sc2c1 | ? | 15µM* | / | / | /
CCC1(c2ccccc2)CCC(=O)NC1=O (configuration not stated) | 4% | 1% | / | / | /
CCc1ccc(CNCCc2c[nH]c3ccccc23)cc1 | ? | 26µM* | -1% | -17% | -52*
CNC1[C@@H](O)C(OC2C(N)C[C@H](N)[C@@H](O[C@@H]3OC(C(C)O)C(O)C(O)C3N)C2O)OC[C@]1(C)O (some centres not stated) | ? | -13% | / | / | /
CN1CCN(Cc2cn(C)c3ccccc23)CC1CCO (configuration not stated) | ? | -17% | 2% | -6% | -20
SMILES | DT40 TDP1 CPT | TDP1 cell noCPT | HT1080 IDH1KD tx | HT1080NT lethal | IL-1B inflam inh
CCN(CC)C1=NC(=[N+](CC)CC)c2ccccc21 | 0.65µM* | 0.41µM* | 13µM* | ? | ?
COC(=O)C1=C(c2ccccc2OCc2ccccc2)C[C@@H]2CC[C@H]1N2C(=O)NC1CCN(Cc2ccccc2)CC1 | ? | 23µM* | -36% | -24% | -65*
Cc1ccc(-c2nc3c(=O)n(C)c(=O)nc-3n(C)n2)cc1 | 0.63µM* | 0.5µM* | / | / | /
Cc1cccc(C)c1-n1nnnc1C(C1CC1)N1CCC2(CC1)C(=O)NCN2c1ccccc1 (configuration not stated) | 16µM* | 15µM* | ? | ? | -28
COc1cc(CN2CC3CC(C2)c2cccc(=O)n2C3)cc(OC)c1OC (configuration not stated) | -4% | -2% | 0% | 3% | -14
Cc1cccc(C)c1-n1nnnc1C(c1ccnc2ccccc12)N1CCC2(CC1)C(=O)NCN2c1ccccc1 (configuration not stated) | 23µM* | 15µM* | ? | ? | ?
C[C@@H]1[C@H](O)[C@@H](C)/C=C/C=C/CC/C=C/C=C/C=C/C=C/[C@H](O[C@H]2O[C@@H](C)[C@H](O)[C@@H](N)[C@H]2O)CC2O[C@](O)(C[C@@H](O)[C@H](O)CC[C@@H](O)C[C@@H](O)C[C@@H](O)CC(=O)O[C@H]1C)C[C@H](O)[C@H]2C(=O)O | -8% | -24% | / | / | /
C/C(=N\NC(N)=O)c1c(O)n(C)c(=O)n(C)c1=O | ? | ? | 2% | 8% | 16
Cc1ccccc1-n1c(O)c(C=NCCN2CCOCC2)c(=O)[nH]c1=O | 8% | -2% | 7% | 15% | 0
O=NN1CCCC1c1cccnc1 (configuration not stated) | -1% | 10% | / | / | /
CCOC(=O)[C@]12Cc3c(cc(OC)c(OC)c3OC)[C@H]1N(C)C(=O)c1ccccc12 | ? | 21µM* | 1% | 11% | -55*
Cc1cccc(N2CCc3c2nc2ccccc2c3N)c1 | 15µM* | ? | -1% | 0% | -91*!
Cc1ccc(N=C(N(C)C)P(=O)(N(C)C)N(C)C)cc1 | -4% | -25% | 22% | 15% | -14
COC(=O)C1=C(c2ccc(F)cc2OCc2ccccc2)C[C@@H]2CC[C@H]1N2C(=O)NC1CCN(Cc2ccccc2)CC1 | 8.2µM* | 23µM* | -24% | -23% | ?
C=CC[C@@H](CC(=O)N[C@H](CO)Cc1ccccc1)C(=O)NCCOC(=O)[C@@H](CC=C)Cc1ccc(F)cc1 | 29µM* | ? | -4% | -20% | 21
CCOC(=O)CC(SP1(=S)OCC2(CC=CCC2)CO1)C(=O)OCC (configuration not stated) | -1% | 0% | -11% | 0% | 8
O=c1[nH]c2ccccc2n1C1CCN(Cc2ccc(-c3[nH]c4cc5ncnc5cc4nc3-c3ccccc3)cc2)CC1 | 2.3µM* | 2.9µM* | ? | ? | 0
COC(=O)C1=C(c2ccc(F)cc2F)C[C@@H]2CC[C@H]1N2C(=O)N1CCOCC1 | ? | ? | 0% | -4% | 11
Cn1cc(C=O)c2nccnc21 | -5% | -4% | 2% | -1% | 23
